# PubChem BioAssay AID485364 (National Center for Advancing Translational Sciences (NCATS), 2010)
# “And” between values parts separate entries of the source, which are not always exact repeats. Equal values may be shown once. In all, about 360,000 compounds went through this assay and about 11,000 (3.1%) were called active. Roughly 4% stayed inconclusive and do not appear here. Shown is part of a subset that was picked to be rich in actives. A number with no mark means an inactive call. The call rests on the fitted dose curve; in most records, active means well fitted inhibition curve with a large enough effect; inconclusive means small, poorly fitted or top-dose-only effect; inactive means no such curve, though single readings can be large or run the other way.
# Target: Schistosoma mansoni thioredoxin glutathione reductase (TGR) (UniProt Q962Y6)
# Assay: qHTS Assay for the Inhibitors of Schistosoma Mansoni Peroxiredoxins; further: nearly all actives have a fitted effect of over 60% in size
# Conditions: purified TGR, DTNB reduction, TNB absorbance 405 nm; series mostly up to 114 µM; activity change, negative = inhibition: at the top concentration
# Procedure, shortened: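 First, TGR (20 nM dispensed) and NADPH were mixed with compound. Second, a 15 min room-temperature incubation followed. Third, further NADPH and then DTNB were added to start the reaction. Finally, TNB absorbance was monitored kinetically.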
# On the % scale 0 is the no-effect control and ±100 the full control effect; potency means the concentration at half of the fitted maximal effect.
SMILES,"activity change, negative = inhibition [%]",Potency
Cc1ccc(-n2c(SCC(=O)c3ccccc3)nc3c([nH]c4ccccc43)c2=O)cc1,6.85,
COc1ccc(C)cc1NC(=O)C(=O)NCCc1sc(-c2cccc(C)c2)nc1C,6.58,
Nc1nc(SCC(=O)Nc2ccc(Cl)c([N+](=O)[O-])c2)n[nH]1,-2.15,
Cc1ccc(OCC(=O)Nc2ccccc2C(=O)NC2CC2)cc1C,,35.5 µM (active)
Cc1c(-c2ccccc2)nc(N)c(C#N)c1-c1cccs1,3.35,
COc1ccc(Cl)cc1NC(=O)Cn1nc(-c2ccc(C)cc2)n(C)c1=S,-1.27,
COc1ccccc1NC(=O)CSc1nnc(-c2ccoc2C)n1CCc1ccccc1,2.47,
Cc1ccccc1-c1nc(CS(=O)(=O)CC(=O)Nc2cc(Cl)cc(Cl)c2)c(C)o1,-0.424,
Cc1ccccc1CNC(=O)C(=O)NCC(c1cccs1)S(=O)(=O)c1cccs1 (stereo not drawn),,25.1 µM (active)
CN(C)C(CNC(=O)c1cccc(S(=O)(=O)Nc2ccc(Br)cc2)c1)c1ccco1 (stereo not drawn),,35.5 µM (active)
C=CCN1C=C2C(=O)C(C)(OC(=O)CCc3ccccc3)C(=O)C=C2C=C1c1ccc(C#N)cc1 (stereo not drawn),-25.6,
Cc1ccc(CNC(=O)CCCNC(=O)c2ccc(Cl)cc2)n1C,,25.1 µM (active)
COc1ccc(NC2=CC(=S)NC(C)(C)C2)cc1,,35.5 µM (active)
CCc1ccc(CNC(=O)c2cc3c(=O)n(CC)c4ccccc4c3s2)cc1,8.1,
CN(C)C(CNC(=O)c1ccc(S(=O)(=O)NCc2ccco2)cc1)c1ccccc1 (stereo not drawn),-27,
NS(=O)(=O)c1ccc(NC(=O)COC(=O)c2ccco2)cc1,-0.38,
COCCn1nnnc1C(c1cc2ccc(OC)cc2[nH]c1=O)N1CCc2ccccc2C1 (stereo not drawn),,44.7 µM (active)
Cc1ccc(CN2CCC(CNC(=O)c3cnn(-c4ccccc4Cl)c3C3CCN(C(=O)OC(C)(C)C)CC3)CC2)cc1,-7.74,
C/C(=N/NC(=O)CC(=O)N/N=C(\C)c1ccc([N+](=O)[O-])cc1)c1ccc([N+](=O)[O-])cc1,4.47,
Fc1ccc(CN2CCc3nc(Nc4ccccc4)ncc3C2)cc1F,-3.33,
CCC1CCCCN1S(=O)(=O)c1ccc(NC(=O)c2cc(=O)c3ccccc3o2)cc1 (stereo not drawn),2.57,
C#CC(CCN1CCCCC1)(OC)c1ccccc1 (stereo not drawn),9.25,
O=S(=O)(c1ccc(Cl)cc1)c1nnn2c1nc(NC1CCCC1)c1sccc12,2.43,
COc1ccc(NC(=O)/C(Cl)=C(/Cl)S(=O)Cc2ccc(C)cc2)cn1 (stereo not drawn),0,
O=C(/C=C/c1ccco1)NC(=S)Nc1ccccc1Br,,35.5 µM (active)

SMILES,"activity change, negative = inhibition [%]",Potency
COc1cc(Cl)c(C)cc1NC(=O)CSc1nnc(-c2ccco2)n1CC(C)C,,25.1 µM (active)
COc1ccccc1-c1cc(C(F)(F)F)nc(S(=O)(=O)CCCC(=O)Nc2ccc(F)cc2F)n1,-34.2,
Cc1ccc(C2=C/C(=C\c3cccnc3)C(=O)O2)cc1,-8.03,
CC1CCC(N2CC(=O)N(CCC3=CCCCC3)C(c3ccc(F)cc3)C2=O)CC1 (stereo not drawn),5.07,
Cc1cc(C(=O)NNC(=S)Nc2ccccc2C)cs1,2.83,
COc1ccccc1/C=C/C1=NC(=C\N(C)C)/C(=O)O1,-9.84,
CCOc1ccc(C(=O)CCN2CCOCC2)cc1,,2.82 µM (active)
CCCN(C(=O)Cn1cc(S(=O)(=O)N2CCN(c3ccccc3F)CC2)c2ccccc2c1=O)c1cccc(C)c1,-0.645,
Cc1cccc(N2CCN(C(=O)CCSCc3ccccc3F)CC2)c1C,11.4,
CS(=O)(=O)n1nc(-c2ccccc2)nc1NCc1ccco1,,44.7 µM (active)
Cc1ccc2nc(COc3cccc(NC(=O)c4ccccc4Cl)c3)cc(=O)n2c1,3.97,
NS(=O)(=O)c1ccc(NC(=S)Nc2ccc(Br)c(Cl)c2)cc1,-19.3,
Cc1ccc2c(=O)c(C(=O)c3cccc(Cl)c3)cn(CC(=O)NCc3ccccc3)c2n1,5.5,
CCc1ccc(NC(=O)CSc2nnc(-c3cnccn3)n2Cc2ccco2)cc1,,39.8 µM (active)
CC(NC(=O)c1cc2c(=O)n3ccccc3nc2n(C(C)C)c1=N)c1ccccc1 (stereo not drawn),-1.78,
Cc1ccc(Nc2c(-c3ccc(N(C)C)cc3)nc3nc[nH]n23)cc1,-3.83,
O=C(c1ccc(C(F)(F)F)cc1)N1CCC(c2nc(-c3ccc(S(=O)(=O)N4CCCC4)cc3)no2)CC1,-0.916,
COc1ccc(-c2nc(CS(=O)(=O)CC(=O)NCc3cccc(Br)c3)c(C)o2)cc1,-14.1,
CCOc1ccccc1C(=O)Nc1ccc2c(c1)N(C)C(=O)c1ccccc1S2,-1.15,
Cc1ccc(Cl)cc1N(C)C(=O)C1CCCN(c2ncnc3onc(-c4ccc(F)cc4)c23)C1 (stereo not drawn),6.45,
CCCN(C(=O)Cn1ncc2c([nH]c3ccc(C)cc32)c1=O)c1ccccc1C,0.145,
O=C(COC(=O)[C@H](Cc1ccccc1)NC(=O)c1cccs1)Nc1cc(F)ccc1F,2.43,
COc1ccc(C(=O)c2c3ccc([N+](=O)[O-])cc3[n+]([O-])n2CCCN)cc1,,25.1 µM (active)
CCCCCC(O)(CCN1CCCCC1)c1ccccc1 (stereo not drawn),,31.6 µM (active)
CCNCCC(=O)N1c2ccccc2Sc2ccc(NC(=O)OCC)cc21,-0.642,

SMILES,"activity change, negative = inhibition [%]",Potency
CCc1cc(C(N)=O)c(NC(=O)c2ccc(OC)cc2)s1,3.99,
O=C(NCc1ccccc1Cl)C(=O)NCC1CCCN1S(=O)(=O)c1cccs1 (stereo not drawn),2.19,
Cc1ccc(C)c(-n2c(SCC(=O)O)nc3sc4c(c3c2=O)CCCC4)c1,-7.97,
CC(=O)N1CCN(CC(C)(C)NS(=O)(=O)c2ccc(C)cc2)CC1,-16.5,
COc1ccc2c(C(=O)c3ccc(C)cc3)n(CCC(N)=O)[n+]([O-])c2c1,7.84,
COc1ccc(S(=O)(=O)NCC(c2ccc(N(C)C)cc2)N2CCc3ccccc32)cc1OC (stereo not drawn),-6.35,
Cc1nccc(-c2ccc(-n3c(C)ccc3C)cc2)n1,,39.8 µM (active)
O=C(NC1CC(=O)N(c2ccccc2)C1)c1ccco1 (stereo not drawn),8.46,
Cc1ccc(S(=O)(=O)NCc2nc3nc(C)cc(C)n3n2)cc1,-1.78,
Cc1cc(Br)ccc1NC(=O)Cn1cnc2sc(C)c(S(=O)(=O)N3CCN(C)CC3)c2c1=O,-2.56,
O=[N+]([O-])c1ccc(C=Nc2ccc(Cl)cc2Cl)s1,,25.1 µM (active)
COc1ccc(C2=NC(c3ccncc3)=Nc3ccc(Br)cc3N2)cc1,-3.27,
CCOc1ccccc1NC(=O)Cn1c(=O)n(-c2cccc(C)c2)c(=O)c2c1c1cc(OC)ccc1n2C,-3.55,
CCOC(=O)c1ccc(-n2c(CCC(=O)O)ccc2-c2ccccc2)cc1,,28.2 µM (active) and 50.1 µM (active)
CCc1ccc(CN(C)Cc2nc(Cc3ccccc3)no2)nc1,-21.7,
Cc1ccc(NC(=O)C(Cc2ccccc2)NS(=O)(=O)c2ccc3c(c2)oc(=O)n3C)cc1C (stereo not drawn),-0.776,
CC(C)(C)C(=O)CSc1ccc(S(=O)(=O)N2CCCC2)cn1,6.79,
CCn1c(SCC(=O)Nc2cc(C)c(Cl)cc2OC)nnc1-c1ccco1,-27.1,
COc1ccc2c(c1)c(=O)c(C(=O)c1ccccc1)cn2CC(=O)Nc1ccc2c(c1)OCCO2,-6.11,
COC(=O)C(CC(=O)Nc1cc(C)ccc1C)Nc1ccccc1OC (stereo not drawn),-24.7,
O=C(Cn1c(=O)n(-c2ccc(F)cc2)c(=O)c2sc3ccccc3c21)NC1CCCC1,0.259,
COc1ccccc1C(c1nnnn1CC1CCCO1)N1CCN(c2ccccc2)CC1 (stereo not drawn),-1.2,
O=C(Nc1ccc(S(=O)(=O)Nc2ncccn2)cc1)c1cncc(Br)c1,3.58,
